“And” between values parts separate entries of the source, which are not always exact repeats. Equal entries are not always repeated. Results filed as inconclusive are left out. A call without a number means that no potency is given here. Some structures have more than one record in an assay (separate samples or runs), and their calls can disagree. The source made the active and inactive calls. Unless noted, the call rests on the fitted dose curve; in most records, active means well fitted curve in the direction sought with a large enough effect in the repeat runs; inconclusive means weak or mixed curves; inactive means no such curve, though single readings can be large; an effect the other way counts as inactive or inconclusive.
Key:
[1] = qHTS assay to identify small molecule antagonists of the retinoic acid receptor (RAR) signaling pathway (AID 1159552; further: nearly all actives have a fitted effect of over 50% in size; further: potency means the concentration at half of the fitted maximal effect)
In short: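 Test chemicals and DMSO controls were pin-transferred onto C3RL4 cells a day after seeding; retinol (1 uM final) followed at once. Luminescent reporter output was quantified after 6 hr of co-incubation and 30 min with detection reagent.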

[2] = qHTS assay to identify small molecule antagonists of the estrogen related receptor (ERR) signaling pathway from Tox21 library - cell viability counter screen (AID 1224834); further: nearly all actives have a fitted effect of over 30% in size; further: potency means the concentration at half of the fitted maximal effect
In short: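 CellTiter-Fluor fluorescence measured; ERR cells; 17.5 h compound incubation at 37 C; 30 min reagent step.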

[3] = target: Luciferin 4-monooxygenase (Photinus pyralis) (UniProt P08659); test: qHTS assay to identify small molecule inhibitors of firefly luciferase (AID 1224835); further: nearly all actives have a fitted effect of over 25% in size; further: potency means the concentration at half of the fitted maximal effect
In short: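 Quantitative HTS format; KM concentrations of both substrates. Purified P. pyralis FLuc activity quantified from luminescence images.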

[4] = qHTS assay to identify small molecule agonists of the constitutive androstane receptor (CAR) signaling pathway - cell viability counter screen (AID 1224836); further: nearly all actives have a fitted effect of over 45% in size; further: potency means the concentration at half of the fitted maximal effect
In short: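 23 h treatment, 37 C, 5% CO2. Cell line: HepG2 stably expressing hCAR with a CYP2B6-2.2kb construct. Co-treatment: PK11195, 0.75 uM final. Read-out: CellTiter-Fluor fluorescence intensity.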

[5] = target: Nuclear receptor subfamily 1 group I member 3 (Homo sapiens) (UniProt Q14994); test: qHTS assay to identify small molecule antagonists of the constitutive androstane receptor (CAR) signaling pathway (AID 1224838);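 further: HepG2 cells stably expressing hCAR with CYP2B6 luciferase reporter stimulated by CITCO; nearly all actives have a fitted effect of over 40% in size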; further: potency means the concentration at half of the fitted maximal effect
In short: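 Reporter luminescence was quantified after 24 h exposure of hCAR/CYP2B6-2.2kb double-stable HepG2 cells to compounds at 15 concentrations in the presence of 50 nM CITCO final.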

[6] = target: Nuclear receptor subfamily 1 group I member 3 (Homo sapiens) (UniProt Q14994); test: qHTS assay to identify small molecule agonists of the constitutive androstane receptor (CAR) signaling pathway (AID 1224839); further: nearly all actives have a fitted effect of over 15% in size; further: potency means the concentration at half of the fitted maximal effect;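 on activation: HepG2 cells stably carrying human CAR and a CYP2B6 luciferase reporter; series mostly up to about 92 µM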
In short: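 Compounds tested at 15 concentrations on HepG2 cells stably harbouring hCAR and CYP2B6-2.2kb reporter constructs, co-treated with PK11195 (0.75 uM final), 24 h at 37 C; luminescent reporter signal quantified.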

[7] = qHTS assay to identify small molecule antagonists of the estrogen related receptor signaling pathway with the pleiotropic PPARgamma coactivator (PGC) from Tox21 10K library - cell viability counter screen (AID 1224840; active means well fitted cell-killing curve with a large enough effect in the repeat runs, not every such curve was filed as active; further: nearly all actives have a fitted effect of over 40% in size; further: potency means the concentration at half of the fitted maximal effect)
In short: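 Here the PGC/ERR cells serve as a cytotoxicity control: they are exposed to compounds for 17.5 hours at 37 C, and live-cell signal is quantified using CellTiter-Fluor fluorescence.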

[8] = qHTS assay to identify small molecule agonists of the estrogen related receptor signaling pathway with the pleiotropic PPARgamma coactivator (PGC) from Tox21 10K library (AID 1224842); further: nearly all actives have a fitted effect of over 15% in size
In short: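 PGC/ERR reporter cells (NTP line) were seeded 2,000 per well, rested 6 h at 37 C/5% CO2, then pin-dosed with compounds in DMSO for 18 h at 37 C; luciferase read by One-Glo luminescence after 30 min at room temperature.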

[9] = target: Thyrotropin receptor (Homo sapiens) (UniProt P16473); test: qHTS assay to identify small molecule agonists of the thyroid stimulating hormone receptor (TSHR) signaling pathway (AID 1224843; calls by dose curve; further: nearly all actives have a fitted effect of over 45% in size; further: potency means the concentration at half of the fitted maximal effect)
In short: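 Cell line HEK293 with TSHR; density 800/well. Exposure 30 min RT. Readout HTRF cAMP (cAMP-d2/anti-cAMP-cryptate), 1 h RT before reading.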

[10] = qHTS assay to identify small molecule agonists of H2AX (AID 1224845; active means well fitted activation curve with a large enough effect in the signal ratio in the repeat runs, not every such curve was filed as active; the % refers to the signal ratio; further: potency means the concentration at half of the fitted maximal effect)
In short: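 Wild-type CHO-K1 cells plated overnight, then exposed 3 hr at 37C to compounds at 15 concentrations (0.76% DMSO). Lysed, then HTRF anti-pH2AX(S139)-cryptate/anti-H2AX-d2 detection after 24 hr at room temperature; emissions 665 and 620 nm.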

[11] = qHTS assay to identify small molecule antagonists of the estrogen related receptor signaling pathway with the pleiotropic PPARgamma coactivator (PGC) from Tox21 10K library (AID 1224841; call rule not given here; further: actives are mostly falling curves and most rising ones were filed inactive; nearly all actives have a fitted effect of over 50% in size; further: potency means the concentration at half of the fitted maximal effect)
In short: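 Each well held 2,000 PGC/ERR cells, pre-incubated six hours (37 C, 5% CO2). Test substances in DMSO were added by pin tool and left for 18 h at 37 C before luciferase detection by One-Glo.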

[12] = qHTS assay to identify small molecule agonists of the hypoxia (HIF-1) signaling pathway - cell viability counter screen (AID 1224844; calls by dose curve; further: nearly all actives have a fitted effect of over 50% in size; further: potency means the concentration at half of the fitted maximal effect)
In short: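 Multiplexed with the HRE beta-lactamase assay, this viability read used CellTiter-Glo luminescence (30 min, RT) on HRE-bla ME-180 cells treated 17 hrs with compounds in 0.5% dialyzed FBS medium.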

[13] = qHTS assay to identify small molecule antagonists of the constitutive androstane receptor (CAR) signaling pathway - cell viability counter screen (AID 1224837); further: nearly all actives have a fitted effect of over 45% in size; further: potency means the concentration at half of the fitted maximal effect
In short: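 Using CellTiter-Fluor, viability is scored in HepG2 cells stably carrying hCAR and a 2.2kb CYP2B6 reporter after 23 hr compound exposure across 15 concentrations, with CITCO present at 50 nM.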

[14] = qHTS assay to identify small molecule agonists of the retinoic acid receptor (RAR) signaling pathway (AID 1159553)
In short: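 Activation of retinol signaling was monitored via a RARE luciferase reporter in C3RL4 cells. After 6 hr compound treatment at 37 C, detection reagent was added for 30 min at room temperature before luminescence reading.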

[15] = qHTS assay to identify small molecule antagonists of the estrogen related receptor (ERR) signaling pathway - cell viability counter screen (AID 1224818);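 further: series mostly up to about 46 µM; viability measured after 17.5 h of compound exposure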
In short: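 In the same ERR cell assay, compound-treated wells (17.5 h, 37 C) were multiplexed with a fluorogenic viability reagent, CellTiter-Fluor, read after 30 min to flag cytotoxic substances.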

[16] = qHTS assay to identify small molecule antagonists of the estrogen related receptor (ERR) signaling pathway (AID 1224819;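 further: luminescence from an ERR-driven luciferase reporter measured with One-Glo reagent; series mostly up to about 46 µM; nearly all actives have a fitted effect of over 50% in size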)
In short: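 qHTS in ERR cells, 2,000/well, 1536 format. Cpd (DMSO) added after 6 h settle, 18 h 37 C. One-Glo luminescence, 30 min RT.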

[17] = qHTS assay to identify small molecule agonists of the estrogen related receptor (ERR) signaling pathway (AID 1224820)
In short: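 Cells: ERR line from NTP, 2,000/well. Pre-incubation 6 h, 37 C/5% CO2. Compound (DMSO) pin transfer, 18 h 37 C. One-Glo, 30 min RT, luminescence.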

[18] = system: estrogen-related receptor alpha (ERRalpha) with PGC-1alpha coactivator, human; test: qHTS assay to identify small molecule antagonists of the estrogen related receptor signaling pathway with the pleiotropic PPARgamma coactivator (PGC) (AID 1224821; calls by dose curve)
In short: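 Luminescent read-out (One-Glo, 30 min at room temperature) following 18 h treatment of PGC/ERR cells at 37 C with compounds delivered in DMSO. Cells had settled 6 h at 37 C/5% CO2 before dosing.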

[19] = qHTS assay to identify small molecule antagonists of the estrogen related receptor signaling pathway with the pleiotropic PPARgamma coactivator (PGC) cell viability counter screen (AID 1224822; further: series mostly up to about 46 µM)
In short: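 Compounds in DMSO, with positive and negative controls, were applied to PGC/ERR cells (2,000/well) and left 17.5 h at 37 C before CellTiter-Fluor detection.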

[20] = qHTS assay to identify small molecule agonists of the estrogen related receptor signaling pathway with the pleiotropic PPARgamma coactivator (PGC) (AID 1224823)
In short: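 Steps: plate PGC/ERR cells at 2,000 cells/well; incubate 6 h, 37 C/5% CO2; pin-transfer compounds (DMSO); incubate 18 h, 37 C; add One-Glo; 30 min RT; read luminescence.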

Thyrotropin receptor (Homo sapiens), sequence (P16473 whole entry, looked up): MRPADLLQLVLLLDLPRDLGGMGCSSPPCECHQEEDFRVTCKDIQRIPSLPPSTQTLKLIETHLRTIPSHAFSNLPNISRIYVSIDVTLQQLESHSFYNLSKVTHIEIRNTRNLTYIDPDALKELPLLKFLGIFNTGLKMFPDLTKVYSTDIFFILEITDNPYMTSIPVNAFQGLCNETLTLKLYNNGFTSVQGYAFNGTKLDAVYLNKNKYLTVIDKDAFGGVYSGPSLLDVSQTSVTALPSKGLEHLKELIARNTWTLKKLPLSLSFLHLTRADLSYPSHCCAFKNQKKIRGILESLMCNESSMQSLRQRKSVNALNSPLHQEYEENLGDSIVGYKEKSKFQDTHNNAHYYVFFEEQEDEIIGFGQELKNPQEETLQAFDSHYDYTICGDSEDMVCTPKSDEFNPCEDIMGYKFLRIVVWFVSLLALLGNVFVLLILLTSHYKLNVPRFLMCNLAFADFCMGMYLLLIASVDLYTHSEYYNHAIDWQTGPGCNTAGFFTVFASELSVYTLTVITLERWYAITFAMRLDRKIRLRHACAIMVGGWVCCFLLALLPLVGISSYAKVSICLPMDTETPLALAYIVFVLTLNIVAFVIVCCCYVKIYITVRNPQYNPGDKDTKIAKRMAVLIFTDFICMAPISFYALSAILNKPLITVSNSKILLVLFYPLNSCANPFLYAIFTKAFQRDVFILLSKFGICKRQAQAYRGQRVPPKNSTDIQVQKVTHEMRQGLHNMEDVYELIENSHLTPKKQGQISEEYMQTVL
Nuclear receptor subfamily 1 group I member 3 (Homo sapiens), sequence (Q14994 whole entry, looked up): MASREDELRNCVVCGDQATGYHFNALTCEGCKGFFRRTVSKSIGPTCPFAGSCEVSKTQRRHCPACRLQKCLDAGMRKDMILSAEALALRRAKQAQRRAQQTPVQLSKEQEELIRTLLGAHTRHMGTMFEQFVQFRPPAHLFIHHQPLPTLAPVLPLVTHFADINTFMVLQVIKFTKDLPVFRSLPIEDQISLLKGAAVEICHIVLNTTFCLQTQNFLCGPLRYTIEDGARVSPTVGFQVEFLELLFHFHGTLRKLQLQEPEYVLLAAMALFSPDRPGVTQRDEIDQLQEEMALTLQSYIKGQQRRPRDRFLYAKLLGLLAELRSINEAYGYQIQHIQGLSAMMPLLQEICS
Luciferin 4-monooxygenase (Photinus pyralis), sequence (P08659 whole entry, looked up): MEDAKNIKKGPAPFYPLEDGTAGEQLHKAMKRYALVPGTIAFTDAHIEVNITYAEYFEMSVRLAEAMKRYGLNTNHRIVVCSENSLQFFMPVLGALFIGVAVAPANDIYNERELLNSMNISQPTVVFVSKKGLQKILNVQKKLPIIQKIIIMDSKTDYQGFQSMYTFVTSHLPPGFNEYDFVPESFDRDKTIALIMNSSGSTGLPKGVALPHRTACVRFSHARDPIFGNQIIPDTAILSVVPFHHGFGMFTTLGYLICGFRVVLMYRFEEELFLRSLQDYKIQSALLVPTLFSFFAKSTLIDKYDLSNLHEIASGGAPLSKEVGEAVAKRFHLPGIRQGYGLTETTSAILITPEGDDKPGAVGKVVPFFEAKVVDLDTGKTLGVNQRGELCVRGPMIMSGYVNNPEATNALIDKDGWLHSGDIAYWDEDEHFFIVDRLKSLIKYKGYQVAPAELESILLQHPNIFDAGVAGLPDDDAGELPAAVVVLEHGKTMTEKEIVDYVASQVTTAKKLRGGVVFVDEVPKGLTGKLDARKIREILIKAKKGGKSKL

CO[Si](CCCNCCNCCN)(OC)OC
Potency [1]: inactive
Potency [2]: inactive
Potency [3]: inactive
Potency [4]: inactive
Potency [5]: inactive
Potency [6]: inactive
Potency [7]: inactive
Potency [8]: inactive
Potency [9]: inactive
Potency [10]: inactive

CN1CN(C)CN(C)C1
Potency [1]: inactive
Potency [2]: inactive
Potency [3]: inactive
Potency [4]: inactive
Potency [5]: inactive
Potency [6]: inactive
Potency [7]: inactive
Potency [11]: inactive
Potency [8]: inactive
Potency [9]: inactive
Potency [12]: inactive

CC(C)CCOCCC(C)C
Potency [1]: inactive
Potency [2]: inactive
Potency [3]: inactive
Potency [4]: inactive
Potency [5]: inactive
Potency [6]: inactive
Potency [7]: inactive
Potency [11]: inactive
Potency [8]: inactive
Potency [9]: inactive
Potency [10]: inactive

Brc1ccccn1
Potency [1]: inactive
Potency [2]: inactive
Potency [3]: inactive
Potency [4]: inactive
Potency [5]: inactive
Potency [6]: inactive
Potency [7]: inactive
Potency [9]: inactive
Potency [12]: inactive
Potency [10]: inactive

CCN(CC)CCOc1ccc(C(O)(Cc2ccc(Cl)cc2)c2ccc(C)cc2)cc1 (stereo not drawn)
Potency [1]: 26.6 µM (active)
Potency [2]: 33.5 µM (active)
Potency [3]: inactive
Potency [8]: inactive
Potency [9]: inactive
Potency [10]: 49.2 µM (active)

O=C1c2c(O)ccc([N+](=O)[O-])c2C(=O)c2c([N+](=O)[O-])ccc(O)c21
Potency [1]: 27.1 µM (active)
Potency [2]: 27.1 µM (active)
Potency [3]: 62.7 µM (active)
Potency [4]: 24.1 µM (active)
Potency [5]: 24.1 µM (active)
Potency [7]: 30.4 µM (active)
Potency [11]: 9.6 µM (active)
Potency [8]: inactive
Potency [12]: 6.85 µM (active)

O=C1NC2CCCCN2C12CCN(CCCN1c3ccccc3CCc3ccc(Cl)cc31)CC2 (stereo not drawn)
Potency [1]: 29.8 µM (active)
Potency [2]: 29.8 µM (active)
Potency [3]: inactive
Potency [6]: inactive
Potency [8]: inactive

CCCSS/C(CCO)=C(\C)N(C=O)Cc1cnc(C)nc1N
Potency [1]: 29.8 µM (active)
Potency [3]: inactive
Potency [4]: inactive
Potency [13]: inactive
Potency [6]: inactive
Potency [7]: inactive
Potency [9]: inactive
Potency [12]: inactive

CC1CCCCC1
Potency [1]: inactive
Potency [2]: inactive
Potency [3]: inactive
Potency [4]: inactive
Potency [5]: inactive
Potency [7]: inactive
Potency [9]: inactive
Potency [12]: inactive
Potency [10]: inactive

c1cc[nH]c1
Potency [1]: inactive
Potency [2]: inactive
Potency [3]: inactive
Potency [4]: inactive
Potency [5]: inactive
Potency [6]: inactive
Potency [7]: inactive
Potency [11]: inactive
Potency [8]: inactive
Potency [9]: inactive
Potency [12]: inactive
Potency [10]: inactive

CC=O
Potency [1]: 25.5 µM (active)
Potency [2]: 28.6 µM (active)
Potency [3]: inactive
Potency [5]: 36 µM (active)
Potency [6]: inactive
Potency [7]: 25.5 µM (active)
Potency [12]: 40.7 µM (active)

CC(O)C#CC(C)O (stereo not drawn)
Potency [1]: 30.3 µM (active)
Potency [3]: inactive
Potency [13]: 53.9 µM (active)
Potency [5]: 48.1 µM (active)
Potency [6]: inactive

CCCCCCCCC(C)=O
Potency [1]: inactive
Potency [2]: inactive
Potency [3]: inactive
Potency [4]: inactive
Potency [5]: inactive
Potency [7]: inactive
Potency [9]: inactive
Potency [12]: inactive
Potency [10]: inactive

Nc1ccc2cc3ccc(N)cc3nc2c1
Potency [1]: 4.33 µM (active) and 16.8 µM (active)
Potency [3]: inactive
Potency [12]: 24.5 µM (active) and inactive

CC(C)(C)CC(C)(C)c1ccccc1O
Potency [1]: 27.4 µM (active)
Potency [3]: inactive
Potency [4]: inactive
Potency [6]: inactive
Potency [7]: inactive
Potency [11]: inactive
Potency [8]: inactive
Potency [9]: 13.8 µM (active)

CC(=O)OC(OC(C)=O)c1ccc([N+](=O)[O-])o1
Potency [1]: 27.8 µM (active)
Potency [2]: 62.2 µM (active)
Potency [3]: inactive
Potency [13]: 62.2 µM (active)
Potency [5]: 55.4 µM (active)
Potency [8]: inactive
Potency [9]: 27.8 µM (active)

C[C@]12CC[C@H]3C(=CCc4cc(O)ccc43)[C@@H]1CCC2=O
Potency [1]: inactive
Potency [2]: 54.5 µM (active)
Potency [3]: 35.6 µM (active)
Potency [4]: inactive
Potency [5]: inactive
Potency [6]: 27.3 µM (active)
Potency [11]: inactive
Potency [12]: 38.9 µM (active)
Potency [10]: inactive

Cc1ccc(O)cn1
Potency [1]: inactive
Potency [2]: inactive
Potency [3]: inactive
Potency [4]: inactive
Potency [5]: inactive
Potency [6]: inactive
Potency [7]: inactive
Potency [11]: inactive
Potency [8]: inactive
Potency [9]: inactive
Potency [12]: inactive
Potency [10]: inactive

CC(C)(c1cc(Br)c(OCCO)c(Br)c1)c1cc(Br)c(OCCO)c(Br)c1
Potency [14]: inactive
Potency [2]: 42.3 µM (active)
Potency [3]: inactive
Potency [5]: inactive
Potency [7]: 42.3 µM (active)
Potency [8]: inactive
Potency [12]: 42.7 µM (active)

S=P(N1CC1)(N1CC1)N1CC1
Potency [14]: inactive
Potency [15]: inactive
Potency [16]: inactive
outcome [17]: inactive
outcome [18]: inactive
Potency [19]: inactive
outcome [20]: inactive
Potency [2]: inactive
Potency [3]: inactive
Potency [4]: inactive
Potency [13]: inactive
Potency [6]: inactive
Potency [7]: inactive
Potency [11]: 5.74 µM (active)
Potency [8]: inactive
Potency [9]: inactive

CCN(CC)CCCN(c1ccccc1)C1Cc2ccccc2C1
Potency [15]: inactive
Potency [19]: inactive
Potency [3]: inactive
Potency [6]: inactive
Potency [7]: inactive
Potency [9]: inactive
Potency [10]: inactive

CC(C)(C)c1cc(/C=C2\SC(=N)NC2=O)cc(C(C)(C)C)c1O
Potency [14]: inactive
Potency [2]: 61.1 µM (active)
Potency [3]: inactive
Potency [4]: inactive
Potency [13]: inactive
Potency [7]: 61.1 µM (active)
Potency [8]: inactive
Potency [12]: 54.9 µM (active)
Potency [10]: inactive

CCN(CC)CCNc1ccc(CO)c2sc3ccccc3c(=O)c12
Potency [14]: inactive
Potency [2]: 13.3 µM (active)
Potency [3]: inactive
Potency [4]: 7.5 µM (active)
Potency [5]: 2.66 µM (active)
Potency [11]: 8.41 µM (active)
Potency [8]: inactive
Potency [12]: 26.8 µM (active)

— PubChem BioAssay (Tox21)
